Integrin act MD = activates integrin-mediated alleviation for muscular dystrophy; alpha7betagal myoblasts, beta-gal FDG fluorescence, 48 h; Potency, µM (series often up to 38.3 µM), most hits filed as activators; 350,000 tested, 0.064% active; further: nearly all actives have a fitted effect of over 60% in size
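Alpha7betagal+/- myoblasts (passage 13) were plated 16-24 hr, then exposed to compounds (1:260 dilution of DMSO stock) for 48 hours at 37C. After MPER lysis, β-galactosidase reporter activity was read as FDG fluorescence (ex 480/em 540) after 30 minutes.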
IL-2 act = IL-2 activation. IL-2 activation reporter assay, cell-based qHTS; stimulated with anti-CD3/CD4/CD28 beads; in transgenic mouse T cells. activation, % (series mostly up to about 46 µM). 360,000 tested, 0.065% active; in the data active means activation above about 50%; inconclusive means mostly about 30% to 49%
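First, unstimulated transgenic mouse T cells were exposed to compound for 60 min. Next, anti-CD3/anti-CD4-coated beads with anti-CD28 were added. Finally, after 18 h at 37 degrees C, EGFP and DsRed were imaged.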
BRCA1 expr act = increases BRCA1 expression; 380,000 tested, 1.1% active; Potency, µM (doses to about 46.1 µM), actives largely listed as activators; MCF7-BRCA1-FFLuc reporter, luminescence, 48 h; response scale: scaled: vehicle 0%, 10 µM genistein 100%; further: nearly all actives have a fitted effect of over 80% in size
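MCF7-BRCA1-FFLuc, 2000 cells/well; 2 h attach, 37 °C/5% CO2; compound 48 h; luciferase substrate 15 min; luminescence end-point. Norm. to genistein 10 microM max activation and DMSO; concentration-response curves fitted.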
Apoferritin bind = binds horse apoferritin like a general anesthetic; 350,000 tested, 0.074% active; apoferritin/1-aminoanthracene competitive binding, fluorescence; Potency, µM (series often up to 77.5 µM), hits mostly inhibitors; P02791; further: nearly all actives have a fitted effect of over 20% in size
Target sequence (P02791 2-175 limits assumed): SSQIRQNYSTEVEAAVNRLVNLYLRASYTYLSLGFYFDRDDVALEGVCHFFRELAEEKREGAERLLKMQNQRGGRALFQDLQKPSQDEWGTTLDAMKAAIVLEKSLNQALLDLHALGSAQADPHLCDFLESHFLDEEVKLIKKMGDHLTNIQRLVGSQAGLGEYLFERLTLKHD
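Horse-spleen apoferritin (10 uM) was mixed with 50% saturated 1-aminoanthracene in PBS, exposed to compounds for 10 min at room temperature, and read for fluorescence (ex 380 nm, em 535 nm). Competitive displacement was fitted with a four-parameter Hill equation.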
PKM2 act = increases activity of human pyruvate kinase M2 | purified PKM2, Kinase-Glo ATP luminescence, activation; response scale: 0% is enzyme alone, no compound | Potency, µM (highest dose often 57.5 µM), hits mostly activators | 260,000 tested, 0.34% active | AID 1631; further: nearly all actives have a fitted effect of over 55% in size
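ATP formation by purified human PK-M2, quantified via coupled luciferase luminescence after 1 h at room temperature with 0.1 mM ADP and 0.5 mM PEP final.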
Numbers stand for hits; – = inactive; ? = inconclusive; · = no result given; [ ] = another dose, or the depositor's remark. In the library only some 1.3% were active in any assay of this set; here they are far more common. Unless noted, the call rests on the fitted dose curve; in most records, active means well fitted curve in the direction sought with a large enough effect; inconclusive means small, poorly fitted or top-dose-only effect, or another doubt; inactive means no such curve, though single readings can be large; an effect the other way counts as inactive or inconclusive.

SMILES	Integrin act MD	IL-2 act	BRCA1 expr act	Apoferritin bind	PKM2 act
COc1ccccc1-c1noc(-c2ccc(NCC3CCCO3)c([N+](=O)[O-])c2)n1 (stereo not given)	·	·	–	–	·
CN(C)c1ccc(/C=C/c2nnnn2-c2ccccc2)cc1	–	–	4µM	–	–
O=c1oc2cc(O)ccc2cc1-c1nc2c(s1)CCc1ccccc1-2	–	50	–	–	–
Cc1cc(C)c2c(N)c(C(=O)NNC(=O)c3ccccc3)sc2n1	–	–	8.9µM	–	–
CCc1ccc(NC(=O)Cn2cnc3nc4c(cc3c2=O)CCCC4)cc1	·	·	·	–	·
COc1ccc(-c2nc(C#N)c(NCc3ccco3)o2)cc1	–	–	8.9µM	–	–
CC(C)CCNC(=O)C(=O)Nc1ccccc1	–	–	8.9µM	–	–
CCCCc1nc2cc(C(=O)N3CCCC3)ccc2o1	–	–	8.9µM	–	·
C/C(N)=C(/C#N)C(=O)COC(=O)CSc1ccc2ccccc2c1	–	–	–	?	–
CC1=C(C)CC(c2ccccc2)C(C(=O)c2ccccc2O)C1 (stereo not given)	·	·	·	–[15.3 µM]	·
Cc1ccccc1/C=C/c1cc[n+](C)cc1	–	–	–	–	–
COC(=O)c1ccc(COC(=O)CCC(=O)c2cccs2)cc1	–	–	10µM	?	–
O=[N+]([O-])c1cc(S(=O)(=O)N2CCCC2)ccc1NCCc1ccccc1	–	–	–	–	3.16µM
O=[N+]([O-])c1nn(-c2ccc3c(c2)OCCO3)n(O)c1=NCCC1=CCCCC1	–	–	4.5µM	?	–
CC(C)(CC(=O)NCc1ccc(Cl)cc1Cl)CC1=NS(=O)(=O)c2ccccc2N1	·	·	–	–	·
CC(=O)Cn1cnc2c(sc3nc(C)cc(C)c32)c1=O	–	–	11µM	–	–
COc1ccc(-c2onc(C)c2C)cc1S(=O)(=O)NCC1CCN(Cc2cc(C)ccc2C)CC1	·	·	·	–	·
COc1cc(/C=C2/C(=N)N3C(SC)=NSC3=NC2=O)ccc1OC(=O)c1ccco1	3.98µM	–	–	–	–
CCCC(C)NS(=O)(=O)c1ccc(OC)c(C)c1 (stereo not given)	–	–	–[1.84 µM]	16µM	–
CCOc1ccc(-c2nnc(-c3cccs3)o2)cc1OCC	–	–	8.91µM	–	–
Cn1cccc1CNC(=O)Nc1ccc(Cl)c(Cl)c1	–	–	2.24µM	–	–
Fc1ccccc1-c1nc2ccccc2[nH]1	–	–	4µM	–	–
Clc1ccc(-c2nc3ccccc3[nH]2)cn1	–	–	–	–	–
CCOC(=O)c1c(C)[nH]c(C(=O)OC(C(=O)N(C)C)c2ccccc2)c1C (stereo not given)	·	·	–	·	·
CC(=O)Nc1ccc(NC(=O)CSc2nccn2Cc2ccccc2)cc1	–	–	–	–	–
SMILES	Integrin act MD	IL-2 act	BRCA1 expr act	Apoferritin bind	PKM2 act
Cc1cc(NS(=O)(=O)c2ccccc2)cc(Cl)c1O	–	–	–	?	16µM
COCc1cc(C)nc2sc(C(=O)Nc3cccc(OC)c3)c(N)c12	–	–	2.5µM	–	–[11.5 µM]
Cn1c(SCc2ccc(Br)cc2)nc2c(c1=O)SCC2	–	–	–	–	–
N/C(=N\N=C\c1ccc2c(c1)OCO2)SC1CC(=O)N(c2ccc(C(=O)O)cc2)C1=O (stereo not given)	–	–	–	–	35.5µM
COC(=O)N1CCN(/[N+]([O-])=N/Oc2ccc([N+](=O)[O-])cc2[N+](=O)[O-])CC1	·	·	·	–	·
COc1ccc(Cn2ccnc2SCC(=O)NC2CCCC2)cc1	–	–	–	35.5µM	–
Cc1ccc(OCC(=O)Nc2ccc(C)c(F)c2)c([N+](=O)[O-])n1	–	–	6.3µM	·	·
Nc1ccc2nc(-c3ccc(N)c(Cl)c3)[nH]c2c1	–	–	4.5µM	–	–
Cn1c(CSCc2ccc(Cl)cc2Cl)n[nH]c1=S	–	–	–	–	28.2µM
O=C(Nc1nc2ccccc2[nH]1)c1cccs1	–	–	–	–	·
C=C(C)Cn1c(=O)c2c(nc3n2CCN3c2ccc(F)cc2)n(C)c1=O	·	·	·	–	·
Cc1cc(NC(=O)CSc2ncn(-c3ccccc3)n2)no1	–	–	–	–	25µM
CC12CCC(/C(=N/O)C1=O)C2(C)C (stereo not given)	·	·	·	–	·
Cc1ccc(CCNC(=O)c2cc(C)nc3c2c(C)nn3-c2ccc(C)cc2)cc1	·	·	·	–	·
COc1cc(CN2CCNC(=O)C2CC(=O)N2CCCO2)cc(OC)c1 (stereo not given)	–	–	–	–	14.1µM
C=C1c2ccccc2O[C@H](C(=O)OCC)[C@@H]1CCC(C)C (tested in a mixture with another compound)	·	·	·	–	·
CCOCc1nnc(NC(=O)c2ccc(NC(C)=O)cc2)s1	–	–	–	–	–
Brc1ccc2nc(CSc3ncn[nH]3)cn2c1	–	–	–	–	20µM
Cn1nc(C(=O)Nc2nc3ccccc3[nH]2)ccc1=O	–	–	7.9µM	–	·
COC(=O)c1ccc(C(=O)NN)cc1	–	–	–	–	–
CCn1c(C)nc2cc(C(=O)NNC(=S)Nc3ccc(F)cc3)ccc21	–	–	10µM	–	–
COc1cccc(C(=O)Nc2ccccc2)c1	–	–	?	–	–
CCOc1ccc(OCc2ccc(C(=O)N3CCCC3)o2)cc1	–	–	–	–	–
CC(C)(C)c1cc(C(=O)/C=C/c2ccc(C(=O)O)cc2)cc(C(C)(C)C)c1	·	·	·	?	–
CN(C)CCNC(=O)c1ccc(-n2c(-c3ccccc3)cc3c2CCCC3)cc1	·	·	·	–	·
CCOc1ccc(/C=C(\C#N)C(=O)Nc2cccnc2)cc1	–	–	–	–	–
C=C(C)C1CC=C(C)/C(=N/NC(=O)c2cccs2)C1 (stereo not given)	–	–	10µM	–	–
CCCCSc1ncc(C(=O)OCC)c(N)n1	–	–	3.55µM	–	–
CC(=O)Nc1ccc2nc(-c3ccc(Br)o3)[nH]c2c1	–	–	10µM	–	–
Cc1cc2c(s1)c1cnn(CC(=O)NCCc3ccccc3)c(=O)c1n2C	–	–	–	–	–
